Growth inhibition data for 20 molecules are collected here from PubChem BioAssay (NCI).

Experiment [1] can be described thus: NCI Yeast Anticancer Drug Screen. Data for the rad50 strain (AID 155).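 Also: 0% = growth of vehicle-only cultures of the same strain.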 Particulars: S. cerevisiae rad50 strain growth inhibition; at 50.0 µM; stronger effect = higher value. The method in brief: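 Vehicle-treated cultures provide the reference for the growth inhibition reported for compound-exposed, repair-deficient yeast.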
The nature of experiment [2]: NCI Yeast Anticancer Drug Screen. Data for the mec2-1 strain (AID 157). Particulars: S. cerevisiae mec2-1 strain, at 50.0 µM, stronger effect = higher value. The method in brief: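 mec2-1 yeast strain, carrying an alteration in DNA damage repair or cell cycle control, was exposed to compounds; growth inhibition was measured relative to vehicle-treated controls.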
Experiment [3] can be described thus: NCI Yeast Anticancer Drug Screen. Data for the sgs1 mgt1 strain (AID 161).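 Also: 0% = growth of cultures given vehicle only.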 Particulars: S. cerevisiae sgs1 mgt1 strain, at 50.0 µM, stronger effect = higher value. Summed up:
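Percent growth inhibition was derived by comparing compound-exposed mutant yeast with vehicle-exposed cultures. The strain carries alterations in DNA damage repair.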

Experiment [4] can be described thus: NCI Yeast Anticancer Drug Screen. Data for the cln2 rad14 strain (AID 165).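 Also: 0% = growth equal to vehicle treated cultures.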 As to conditions: S. cerevisiae cln2 rad14 strain, at 50.0 µM, stronger effect = higher value. The method in brief:
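Yeast carrying cln2 and rad14 alterations (cell cycle control and DNA damage repair) were exposed to compounds. Growth inhibition was measured against vehicle-treated controls.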

The nature of experiment [5]: NCI Yeast Anticancer Drug Screen. Data for the bub3 strain (AID 167). As to conditions: S. cerevisiae bub3 mutant strain, at 50.0 µM, stronger effect = higher value. Summed up: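 Mutant yeast screening strain plus compound; vehicle-treated cultures serve as the 0% inhibition reference.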
The nature of experiment [6]: NCI Yeast Anticancer Drug Screen. Data for the mlh1 rad18 strain (AID 175). As to conditions: S. cerevisiae mlh1 rad18 strain growth inhibition; at 50.0 µM; stronger effect = higher value. Summed up:
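Growth inhibition of the yeast strain was measured after compound exposure and expressed relative to vehicle-treated controls. The strain carries defined defects in DNA damage repair.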

The panel holds about 79,000 compounds, 15% with a hit somewhere; the sample as a whole holds those more often. Unmarked numbers belong to inactive results. Calls of active or inactive are those of the source. Rule as the data show it: active = growth inhibition above about 70%; inactive = the rest.

`CCN(CC)CCOc1ccccc1C(C)C`: the growth inhibition in experiment [1] is 14.6%; in experiment [2], 7.5%; in experiment [3], 17.1%; in experiment [4] it was 19.5%; in experiment [5], 4%; in experiment [6] it was 25.1%.
As to `O=S(=O)(CS(=O)(=O)N1CCCCC1)N1CCCCC1`, the growth inhibition in experiment [1] was -3.8%; in experiment [2], -5.4%; in experiment [3], -3.4%; in experiment [4], -9.7%; in experiment [5] it was 6.7%; in experiment [6], 0.95%.
As for `Clc1ccc(Cl)nc1`, the growth inhibition in experiment [1] was -8.25%; in experiment [2], -8.25%; in experiment [3], -8.2%; in experiment [4] it was -13.7%; in experiment [5], 2.75%; in experiment [6], 5.45%.
With `O=C1C=CC(=O)c2c(Cl)ccc(O)c21`, the growth inhibition in experiment [1] is -16.9%; in experiment [2] it was -30.6%; in experiment [3], -20.4%; in experiment [4] it was 10.1%; in experiment [5], -20.2%; in experiment [6], -8.7%.
Regarding `CC1CCc2nc(N)nc(CC3CC(=O)NC(=O)C3)c2C1` (stereo not given), the growth inhibition is -2.75% in experiment [1]; -5.65% in experiment [2]; -8.7% in experiment [3]; -45.5% in experiment [4]; -12.8% in experiment [5]; -3.2% in experiment [6].
As to `O=C(CCCN1CCC2(CC1)NC(=O)c1ccccc1O2)c1ccc(F)cc1`, the growth inhibition is 23.6% in experiment [1]; 10.6% in experiment [2]; 55.5% in experiment [3]; 48.9% in experiment [4]; 36.8% in experiment [5]; 21.7% in experiment [6].
As for `Cc1cc(=O)[nH]c(NN2C(Cl)C(=O)C2c2cccc(Cl)c2)n1` (stereo not given), the growth inhibition in experiment [1] is -5.85%; in experiment [2], -34.1%; in experiment [3], -9.4%; in experiment [4], 2.6%; in experiment [5] it was -10.5%; in experiment [6], -33%.
Consider `CN(C)CCOC(=O)C(C)(C)Sc1ccc(Cl)cc1`, for which the growth inhibition in experiment [1] was 11.1%; in experiment [2], 23.3%; in experiment [3] it was 26.4%; in experiment [4], -5.35%; in experiment [5] it was 0.4%; in experiment [6], 25.5%.
`CCOC(=O)CC(C(=O)OCC)c1ccccc1` (stereo not given): the growth inhibition in experiment [1] is -3.4%; in experiment [2], 10.2%; in experiment [3], -5.4%; in experiment [4] it was -6.35%; in experiment [5], 9.85%; in experiment [6], -19.4%.
Turning to `COC(=O)CC1C(=O)OC23CCC1C2(C)CCC1C3CCC2CC(OC(C)=O)CCC21C` (stereo not given), the growth inhibition in experiment [1] was 87.4% (active); in experiment [2], 89.3% (active); in experiment [3] it was 90.5% (active); in experiment [4], 82% (active); in experiment [5], 87.5% (active); in experiment [6] it was 87.9% (active).
As for `COc1cc(NCCCCC2CCCCN2)c2ncccc2c1` (stereo not given), the growth inhibition is 15.7% in experiment [1]; 2% in experiment [2]; 39% in experiment [3]; -11.4% in experiment [4]; 55.5% in experiment [5]; 48.8% in experiment [6].
With `Cc1ccc(S(=O)(=O)Nc2ccc(C(=O)Cl)cc2)cc1`, the growth inhibition in experiment [1] is 4.8%; in experiment [2] it was 25.4%; in experiment [3], 23.5%; in experiment [4], 6.9%; in experiment [5], 27.4%; in experiment [6] it was 11.8%.
Consider `N=C(c1ccc2ccccc2c1)c1ccccc1Cc1ccccc1`, for which the growth inhibition in experiment [1] was 17.2%; in experiment [2] it was -24.2%; in experiment [3], 6.15%; in experiment [4], -52.5%; in experiment [5], 9.35%; in experiment [6] it was 24.2%.
Regarding `COc1ccc(C2C(N)=NCC2c2ccccn2)cc1` (stereo not given), the growth inhibition is -21.9% in experiment [1]; -17.6% in experiment [2]; -12.4% in experiment [3]; 16.1% in experiment [4]; -9.55% in experiment [5]; -12.3% in experiment [6].
Turning to `COc1cc2c(cc1OC)-c1cc3ccc(OC)c(OC)c3c[n+]1CC2`, the growth inhibition in experiment [1] is -8.55%; in experiment [2], -21.8%; in experiment [3] it was 23.6%; in experiment [4] it was -14.1%; in experiment [5], -9.45%; in experiment [6] it was -4.35%.
As to `CC(COc1ccccc1)OC=O` (stereo not given), the growth inhibition in experiment [1] is 10.6%; in experiment [2], -2.65%; in experiment [3] it was 8.2%; in experiment [4], -24.4%; in experiment [5], -13.8%; in experiment [6], 8.65%.
In the case of `Cc1ccccc1C1CCCCC1OS(C)(=O)=O` (stereo not given), the growth inhibition in experiment [1] was -6.3%; in experiment [2], -1.35%; in experiment [3], -15.2%; in experiment [4], -7.6%; in experiment [5], 7.1%; in experiment [6], -11.1%.
Turning to `Cc1cc2c(c(C(=O)NCC(=O)N[C@@H](C)C(=O)OCc3ccccc3)c1)Oc1c(cc(C)cc1C(=O)NCC(=O)N[C@@H](C)C(=O)OCc1ccccc1)S2`, the growth inhibition in experiment [1] was 26.4%; in experiment [2], 16.8%; in experiment [3], 23.8%; in experiment [4], 33%; in experiment [5], 19.6%; in experiment [6], 33.2%.
Regarding `Cn1cccc1/C=N/N=C(/N)NO`, the growth inhibition is 22.9% in experiment [1]; -9.85% in experiment [2]; -13.7% in experiment [3]; -4.5% in experiment [4]; -18.5% in experiment [5]; -0.4% in experiment [6].
Take `O=C(O)c1cc(C(=O)O)c(-c2ccccc2)c(-c2ccccc2)c1`: the growth inhibition was 8.9% in experiment [1]; 2.25% in experiment [2]; -4.05% in experiment [3]; 0.65% in experiment [4]; 1.4% in experiment [5]; -5.3% in experiment [6].
